Only some compounds are listed: those with a hit (about 3.5% of all), similar ones and a draw of the others.
FBW7 activator – FBW7 E3 ligase activators, primary screen, biochemical, AlphaScreen, human | F-box/WD repeat-containing protein 7 (Homo sapiens), Q969H0 | AlphaScreen FBW7–phospho-cyclin E peptide binding, activator screen | normalized activity (activation), % at 26.1 µM | hit rate 0.13% among 650,000 | AID 1259310, 2017; in the data active = normalized activity above about 1.9%;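 note: purified mutant Fbw7 with reduced substrate affinity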
Target sequence (Q969H0 whole entry, looked up): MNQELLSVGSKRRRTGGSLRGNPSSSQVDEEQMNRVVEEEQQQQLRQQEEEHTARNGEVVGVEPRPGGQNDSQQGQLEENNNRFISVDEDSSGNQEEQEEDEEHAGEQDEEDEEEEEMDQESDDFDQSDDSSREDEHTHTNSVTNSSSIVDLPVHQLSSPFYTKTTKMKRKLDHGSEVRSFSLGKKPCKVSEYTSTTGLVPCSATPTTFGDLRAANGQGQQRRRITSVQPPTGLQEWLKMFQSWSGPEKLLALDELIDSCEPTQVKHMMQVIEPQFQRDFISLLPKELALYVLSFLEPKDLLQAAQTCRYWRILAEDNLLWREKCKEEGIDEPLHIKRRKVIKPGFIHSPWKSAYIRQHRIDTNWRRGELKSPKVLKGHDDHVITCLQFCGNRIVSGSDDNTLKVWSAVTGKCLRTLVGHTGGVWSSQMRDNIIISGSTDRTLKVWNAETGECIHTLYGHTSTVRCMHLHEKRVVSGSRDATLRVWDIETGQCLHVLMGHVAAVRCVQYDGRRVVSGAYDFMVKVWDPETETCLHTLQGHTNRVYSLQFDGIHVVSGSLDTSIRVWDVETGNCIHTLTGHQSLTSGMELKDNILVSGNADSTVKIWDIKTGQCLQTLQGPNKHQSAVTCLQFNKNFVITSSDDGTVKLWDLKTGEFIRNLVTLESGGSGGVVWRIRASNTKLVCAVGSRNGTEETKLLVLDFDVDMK
TEAD-YAP block – TEAD-YAP interaction inhibition, primary screen, TEAD-YAP interaction inhibitor project, luminescence, HEK-TIYL cells. inhibition, % at 9.12 µM. TEAD-Gal4/YAP UAS-luciferase luminescence. AID 1259422, 2018. hit rate 1.4% among 640,000; in the data active = inhibition above about 32%;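 note: 0% = median of test compound wells and 100% = reference inhibitor wells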
MITF inh – MITF inhibitors, primary screen, biochemical, AlphaScreen, human; Microphthalmia-associated transcription factor (Homo sapiens), O75030; AlphaScreen MITF homodimerization, bead proximity signal; inhibition, % at 2.6 µM; hit rate 0.91% among 650,000; AID 1259374, 2018; in the data active = inhibition above about 50%;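 note: 0% = vehicle wells with protein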
GPR151 activ – activators of human GPR151, primary screen, cell-based, PathHunter beta-arrestin, luminescence; activation, % at 11.2 µM; AID 1508602, 2020; hit rate 1% among 650,000; PathHunter beta-arrestin GPR151 cells; in the data active = activation above about 4.9%;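 note: 0% = median of compound wells and 100% = cells with positive control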
Starred values were filed as active, the others as inactive.

How did CC/C=C\C[C@H](O)/C=C/[C@@H]1[C@H]2C/C(=C/CCCC(=O)O)O[C@H]2C[C@H]1O do in these assays?
MITF inh: 2; GPR151 activ: 0

How did COc1cccc(C2Oc3ccc(Cl)cc3C3=C2C(c2ccc(C)cc2)n2ncnc2N3)c1 (configuration not stated) do in these assays?
FBW7 activator: 0; TEAD-YAP block: 13; MITF inh: -3; GPR151 activ: 1

Results for Nc1nc2ccccc2n1C(=O)c1ccccc1 ?
FBW7 activator: 0; TEAD-YAP block: 52*; MITF inh: 2; GPR151 activ: -8

Results for COc1cccc(/C=N/NC(=O)C(=O)NCc2cccnc2)c1O ?
FBW7 activator: 0; TEAD-YAP block: 6; MITF inh: 61*; GPR151 activ: -1

Results for COC(=O)c1cc(COc2ccc3c(c2)oc(=O)c2cc(OC)ccc23)c(C)o1 ?
FBW7 activator: 0; TEAD-YAP block: -5; MITF inh: 5; GPR151 activ: 1

What do the screens show for `O=[N+]([O-])c1ccccc1C1CC(c2ccccc2)=NN1` (configuration not stated)?
FBW7 activator: 0; TEAD-YAP block: 40*; MITF inh: -3; GPR151 activ: 1

What do the screens show for `Cc1ccc(-c2cccc3cnc(Nc4ccc(C(=O)N5CCCC5)cc4)nc23)cn1`?
FBW7 activator: 0; TEAD-YAP block: 50*; MITF inh: 9; GPR151 activ: -2

Results for O=C(CCCCC(=O)N/N=C/c1cccc(O)c1)N/N=C\c1cccc(O)c1 ?
FBW7 activator: 0; TEAD-YAP block: 11; MITF inh: 13; GPR151 activ: 1

What do the screens show for `COc1ccc(-n2nnnc2SCc2ccc(Cl)cc2)cc1`?
FBW7 activator: 0; TEAD-YAP block: 53*; MITF inh: 14; GPR151 activ: -1

How did CCOc1ccccc1NC(=O)c1cc(S(=O)(=O)NCCC2=CCCCC2)ccc1F do in these assays?
FBW7 activator: 0; TEAD-YAP block: 2; MITF inh: 9; GPR151 activ: 1

Results for CCOC(=O)C1CCN(C(=O)COc2ccc(C(C)(C)C)cc2)CC1 ?
FBW7 activator: 0; TEAD-YAP block: 60*; MITF inh: -4; GPR151 activ: 0

What do the screens show for `Cc1cc2nc3c(=O)[nH]c(=O)[nH]c3nc2cc1N`?
FBW7 activator: 0; TEAD-YAP block: 8; MITF inh: -1; GPR151 activ: 0

Results for CCOC(=O)C1=C(Cc2ccc(OC)cc2)C(=O)c2ccccc2C1=O ?
FBW7 activator: 0; TEAD-YAP block: 46*; MITF inh: 12; GPR151 activ: -1

How did CCc1ccccc1-n1c(=O)oc2ccc(Cl)cc2c1=O do in these assays?
FBW7 activator: 0; TEAD-YAP block: 53*; MITF inh: 0; GPR151 activ: 0

Results for COc1ccc(NC(=O)c2nccnc2CO)cc1OC ?
FBW7 activator: 0; TEAD-YAP block: -14; MITF inh: -4; GPR151 activ: -2

What do the screens show for `Cc1ccc(C2(C(C)C)C(=O)Nc3ccccc32)cc1` (configuration not stated)?
FBW7 activator: 0; TEAD-YAP block: -2; MITF inh: 22; GPR151 activ: -1

How did Cc1nccn1CC(O)COc1cccc2ccccc12 (configuration not stated) do in these assays?
FBW7 activator: 0; TEAD-YAP block: 11; MITF inh: 2; GPR151 activ: 0

Results for COc1ccc(S(=O)(=O)Nc2cc3c4c(oc3c3ccccc23)CCCC4=O)cc1 ?
FBW7 activator: 0; TEAD-YAP block: 56*; MITF inh: 13; GPR151 activ: 1

How did COc1cc(-c2nc3ccc(C(=O)NCCc4ccc(C)cc4)cc3nc2-c2cc(OC)c(OC)c(OC)c2)cc(OC)c1OC do in these assays?
FBW7 activator: 1; TEAD-YAP block: 38*; MITF inh: 22; GPR151 activ: 1

How did Cc1ccc(C)c(NC(=O)CCC(=O)Nc2cc(C)ccc2C)c1 do in these assays?
FBW7 activator: 0; TEAD-YAP block: -4; MITF inh: 7; GPR151 activ: 0

How did O=c1c(Nc2cccc(Cl)c2)c(-c2ccccc2)c1=O do in these assays?
FBW7 activator: 0; TEAD-YAP block: 1; MITF inh: 9; GPR151 activ: -1

How did COc1cc(NC(=O)c2cnc(N3CCc4ccccc4C3)s2)cc(OC)c1OC do in these assays?
FBW7 activator: 0; TEAD-YAP block: 42*; MITF inh: -1; GPR151 activ: -1

Compound activity as filed in PubChem.
